# From PubChem BioAssay
# TWEAK-Fn14 inh: inhibitors of TWEAK-Fn14 interaction signaling. inhibition, % at 10 µM. AID 1159606. 360,000 tested, 2% active. TWEAK-stimulated Fn14 reporter cells, luciferase luminescence, 8 h; in the data active = inhibition above about 50%
# EBV LMP1 NFkB: Epstein-Barr LMP1 NF-kappaB reporter inhibition; LMP1-induced NF-kappaB luciferase reporter cells, luminescence; inhibition, % at 12.5 µM; AID 504558; 350,000 tested, 0.69% active; in the data active = inhibition above about 41%; inconclusive = no clear call, values can overlap the other calls;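 note: 0% = neutral control wells and 100% = reference inhibitor control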
# LGR2 antag: inhibitors of bursicon-induced Drosophila LGR2 receptor cAMP signaling; 380,000 tested, 0.35% active; inhibition, % at 9.99 µM; AID 720647; HEK293 LGR2, CRE-luciferase, bursicon-stimulated, 4 h;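 active = drop in luminescence signal, shown as inhibition above about 50% in the replicate tests, limit read from the data, passing the limit was not always enough; inconclusive = probably only some replicates passing the limit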;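 note: agonist challenge used bursicon conditioned medium at about half maximal strength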
# TROY signal inh: blocks TROY-dependent signaling in reporter cells; Q293 LMP1-TROYcd NF-kB luciferase reporter, 4 h; 360,000 tested, 0.98% active; AID 1347056; inhibition, % at 10 µM;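 active = compounds whose plate-normalised and pattern-corrected inhibition of the luciferase reporter signal at the single screening dose is 50% or more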
# TRPM1 prom inh: MITF TRPM1 promoter inhibition in SK-MEL-5 cells; SK-MEL-5 TRPM1 promoter luciferase, 24 h; inhibition, % at 12.5 µM; 330,000 tested, 0.83% active;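 active = mean inhibition across replicates of 60% or more, whatever share of single replicates reaches that level; inconclusive = some that reach 60%, reason not given; inactive = mean inhibition across replicates below 60%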
# MITF act: increases MITF-driven TRPM1 promoter luciferase signal | activation, % at 12.5 µM | SK-MEL-5 TRPM1-promoter luciferase, 24 h; % of positive control, neutral wells = 0 | 300,000 tested, 0.75% active | AID 588334;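 active = mean activation of at least 80% with every replicate also reaching 80%; inconclusive = mean reaches 80% but some replicate falls short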;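 note: 0% = neutral control wells and 100% = parthenolide positive control wells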
# The depositor's hits bear a star; ? = inconclusive; · = no result shown. Only some compounds are listed: those with a hit (about 3% of all), similar ones and a draw of the others.
SMILES,TWEAK-Fn14 inh,EBV LMP1 NFkB,LGR2 antag,TROY signal inh,TRPM1 prom inh,MITF act
O=c1c2ccccc2nc(/C=C/c2ccc([N+](=O)[O-])o2)n1-c1ccc(O)cc1,93*,86*,54*,33,94*,-93
O=C(Cc1cccnc1)N1CCCCN2[C@@H](CO)[C@H](c3ccc(/C=C/c4ccccc4)cc3)[C@@H]2C1,·,·,3,·,·,·
C[C@H]1CCC/C=C/[C@@H]2C[C@H](O)C[C@H]2[C@@H](O)/C=C/C(=O)O1,61*,-49,28,-50,89*,·
Fc1ccccc1CNC1CN2CCC1CC2 (stereo unspecified),-11,-6,-27,10,4,-1
O=C(O)c1nn(Cc2ccc(Cl)cc2)c2ccccc12,8,0,-5,7,·,·
CCOC(=O)c1c(N)n(CCN2CCCCC2)c2nc3ccccc3nc12,-11,-7,-10,3,9,-6
CC(=O)O[C@@H]1CC[C@]2(C)C3CC[C@@]4(C)C(C[C@@H](O)[C@@H]4O)C3[C@@H](OC(C)=O)C[C@H]2C1 (stereo partly specified),-11,3,9,-10,-5,4
CN(C)C(=O)Oc1ccc2c(c1)O/C(=C\c1ccc(Cl)cc1)C2=O,-19,-30,16,-48,-106,104*
CCOC(=O)C1(c2ccccc2)CCN(CC(=O)Nc2cccc3ccccc23)CC1,22,-1,7,5,5,-7
CCN(CC)C(=O)c1ccc(NC(=O)CCCSc2ccccc2)cc1,-4,-4,0,-4,-3,6
CC1CC(C)CC(C)C(O)C(C#N)=CC=CCC(C2CCCC2C(=O)O)OC(=O)CC(O)C(C)C1 (stereo unspecified),100*,?,75*,81*,92*,·
CC(C)C(NC(=O)C(C(C)C)N(C)C)C(=O)N(C)C(C(=O)N1CCCC1C(=O)N1CCCC1C(=O)NCc1ccccc1)C(C)C (stereo unspecified),5,5,-16,17,65*,-62
CCN1C[C@]2(COC)CC[C@H](OC)[C@@]34C1[C@]1(OCO[C@@]15C[C@H](OC)[C@H]1C[C@@H]3[C@@H]5[C@H]1OC)[C@@H](O)[C@H]24,-2,56*,·,-1,8,-7
COC(=O)[C@@H]1[C@@H](CO)[C@@H]2Cn3c(ccc(/C=C/c4ccccc4)c3=O)[C@H]1N2C(=O)C1CCC1,·,·,-12,·,·,·
CN(C)c1ccc(-[n+]2c(-c3ccccc3)cc(-c3ccccc3)cc2-c2ccccc2)cc1,66*,34,20,47,92*,-92
O=c1[nH]c(=S)[nH]c(O)c1N=Nc1ccc2c(c1)OCCO2,36,15,21,0,2,4
CN1C(=O)NC(=O)C(C)(C2=CCCCC2)C1=O (stereo unspecified),-53,-5,1,-47,-96,100*
CCOc1ccc(-n2c(O)c(C=Nc3ccc(N4CCOCC4)cc3)c(=O)[nH]c2=O)cc1,91*,3,·,·,7,-8
COCC#Cc1ccc([C@H]2[C@H](CO)N3CCCCN(C(=O)Cc4ccccn4)C[C@@H]23)cc1,·,·,-15,·,·,·
COC(=O)[C@]12OC[C@]34C([C@@H](O)[C@@H]1O)[C@]1(C)CC(=O)C(O)=C(C)[C@@H]1C[C@H]3OC(=O)[C@H](O)[C@@H]24 (stereo partly specified),95*,16,93*,79*,71*,-69
CCOC(=O)[C@]12Cc3cc(Cl)ccc3[C@H]1N(C1CCCCC1)C(=O)c1ccccc12,90*,·,·,57*,·,·
C[C@H]1CN([C@@H](C)CO)C(=O)CCCn2cc(nn2)CO[C@H]1CN(C)C(=O)Oc1ccc2ccccc2c1,·,·,2,·,·,·
Cc1cccc(C)c1-n1nnnc1C(c1ccccc1)N1CCC2(CC1)C(=O)NCN2c1ccccc1 (stereo unspecified),-24,·,23,-12,·,·
O=C(O)[C@@H]1[C@@H](CO)[C@@H]2Cn3c(ccc(-c4ccncc4)c3=O)[C@H]1N2C(=O)C1CCC1,·,·,27,·,·,·
CC(C)(C)C(=O)c1cn(CC(=O)NCc2ccco2)c2ccccc12,-18,-32,-21,-33,-77,85*
SMILES,TWEAK-Fn14 inh,EBV LMP1 NFkB,LGR2 antag,TROY signal inh,TRPM1 prom inh,MITF act
COC(=O)[C@H]1[C@H](CO)[C@H]2Cn3c(ccc(-c4cncnc4)c3=O)[C@@H]1N2S(=O)(=O)c1ccccc1C,·,·,-14,·,·,·
COc1ccc(-n2nnnc2C(c2cccc3ccccc23)N2CCC3(CC2)C(=O)NCN3c2ccccc2)cc1 (stereo unspecified),53*,·,2,10,·,·
CSc1cccc(NP2(=O)OCC(C)([N+](=O)[O-])CO2)c1 (stereo unspecified),25,62*,-8,-2,-4,0
O=C(O)CCCc1ccc(N(CCCl)CCCl)cc1,4,17,13,-3,9,-10
O=C(Cn1cc(C(=O)c2ccccc2F)c2ccccc21)NCc1ccco1,3,0,·,-2,12,-11
COC(=O)[C@@H]1[C@@H](CO)[C@@H]2Cn3c(ccc(C4=CCCCC4)c3=O)[C@H]1N2Cc1cccnc1,·,·,11,·,·,·
COC(=O)C1=C(C(=O)OC)C2OC1c1cc3ccccc3cc12,13,36,?,-11,112*,-112
O=c1oc2ccccc2c(O)c1[C@H]1c2ccc(O)cc2Oc2c1c(=O)oc1ccccc21,43,1,-3,65*,-1,0
CC(CCN1CC1)=NNC(=O)Nc1cccc2ccccc12,58*,2,2,37,5,-7
CCOC(=O)[C@]12Cc3cc(OC)ccc3[C@H]1N(C1CCCCC1)C(=O)c1ccccc12,66*,·,50*,48,·,·
CC=Cc1ccc2n(c1=O)C[C@@H]1[C@@H](CO)[C@H](C(=O)OC)[C@H]2N1CC1CCCCC1 (mixture of isomers),·,·,22,·,·,·
O=c1[nH]c2ccccc2n1C1CCN(C(c2cccc3ccccc23)c2nnnn2Cc2ccccc2)CC1 (stereo unspecified),53*,·,28,36,·,·
CCC(=O)N1[C@@H]2Cn3c(ccc(C4=CCCC4)c3=O)[C@H]1[C@@H](C(=O)OC)[C@@H]2CO,·,·,0,·,·,·
COC(=O)[C@H]1[C@H](CO)[C@H]2Cn3c(ccc(C4=CCCCC4)c3=O)[C@@H]1N2CC1CCCC1,·,·,8,·,·,·
O=c1[nH]c2ccccc2n1C1CCN(C(c2cc3ccccc3o2)c2nnnn2Cc2ccccc2)CC1 (stereo unspecified),76*,·,72*,46,·,·
CCCN1[C@@H]2c3ccc(-c4cccc(C(=O)N(C)C)c4)c(=O)n3C[C@H]1[C@H](CO)[C@H]2C(=O)OC,·,·,1,·,·,·
COC(=O)[C@H]1[C@H](CO)[C@H]2Cn3c(ccc(-c4cccc(F)c4)c3=O)[C@@H]1N2C(=O)CC1CC1,·,·,-6,·,·,·
Cc1ccc(-c2cc(-c3ccc(C)cc3)[n+](-c3ccc(C(=O)[O-])cc3)c(-c3ccc(C)cc3)c2)cc1,1,-1,1,-7,12,-10
